In PubChem BioAssay (NCATS):
Inconclusive results are not listed. Calls of active or inactive are those of the source. Calls follow the shape of the full dose curve.

What was measured:
[1] = Primary qHTS for inhibitors of SARS-S pseudo-typed particle cell entry (AID 1479145); also: nearly all actives have a fitted effect of over 45% in size; as to activity change, negative = inhibition: series mostly up to about 57 µM
[2] = Primary qHTS for Huh7 cytotoxicity: counterscreen for inhibitors of MERS-S pseudotyped particle cell entry (AID 1479147)
[3] = Primary qHTS for inhibitors of MERS-S pseudo-typed particle cell entry (AID 1479149); also: nearly all actives have a fitted effect of over 60% in size; as to activity change, negative = inhibition: series mostly up to about 57 µM
[4] = Primary qHTS for Vero E6 cytotoxicity: counterscreen for inhibitors of SARS-S pseudo-typed particle cell entry (AID 1479150)
% is scaled to controls: 0 for no effect and ±100 for the full control effect.

CC(=O)OCC(=O)[C@@]1(O)[C@H](C)C[C@H]2[C@@H]3CCC4=CC(=O)C=C[C@]4(C)[C@@]3(F)[C@@H](O)C[C@@]21C
inactive: Potency [1] | Potency [2] | Potency [3] | Potency [4]

CCCc1nc(C(C)(C)O)c(C(=O)OCc2oc(=O)oc2C)n1Cc1ccc(-c2ccccc2-c2nn[nH]n2)cc1
inactive: Potency [1] | Potency [2] | Potency [3] | Potency [4]

NS(=O)(=O)c1cc2c(cc1C(F)(F)F)NC(Cc1ccccc1)NS2(=O)=O (configuration not stated)
inactive: Potency [1] | Potency [2] | Potency [3] | Potency [4]

Nc1nc(=O)n([C@@H]2CS[C@H](CO)O2)cc1F
inactive: Potency [1] | Potency [2] | Potency [3] | Potency [4]

C[C@H](CS)C(=O)N1CCC[C@H]1C(=O)O
inactive: Potency [1] | Potency [2] | Potency [3] | Potency [4]

CCCCCCCC/C=C/C(=O)O
inactive: Potency [1] | Potency [2] | Potency [3] | Potency [4]

CC(CSC(=O)c1ccccc1)C(=O)N1C[C@@H](Sc2ccccc2)C[C@H]1C(=O)O (some centres not stated)
inactive: Potency [1] | Potency [2] | Potency [3] | Potency [4]

O=C(CS(=O)Cc1ccco1)NC/C=C\COc1cc(CN2CCCCC2)ccn1 (configuration not stated)
inactive: Potency [1] | Potency [2] | Potency [3] | Potency [4]

CC(C(=O)O)c1ccc(/C=C2\CCCCC2=O)cc1 (configuration not stated)
inactive: Potency [1] | Potency [2] | Potency [3] | Potency [4]

CN(C)CCc1c[nH]c2ccc(Cn3cncn3)cc12
inactive: Potency [1] | Potency [2] | Potency [3] | Potency [4]

CCCCCC[C@@H](CCC)C(=O)O
inactive: Potency [1] | Potency [2] | Potency [3] | Potency [4]

CC(=O)OCC(=O)[C@@]1(O)[C@H](OC(C)=O)C[C@H]2[C@@H]3CCC4=CC(=O)C=C[C@]4(C)[C@@]3(F)[C@@H](O)C[C@@]21C
inactive: Potency [1] | Potency [2] | Potency [3] | Potency [4]

C[C@]12CCC(=O)C=C1CC[C@@H]1[C@@H]2[C@@H](O)C[C@@]2(C)[C@H]1CC[C@]2(O)C(=O)COC(=O)CCC(=O)O
inactive: Potency [1] | Potency [2] | Potency [3] | Potency [4]

Cc1oc(=O)oc1CN1CCN(c2cc3c(cc2F)c(=O)c(C(=O)O)c2n3C(C)S2)CC1 (configuration not stated)
inactive: Potency [1] | Potency [2] | Potency [3] | Potency [4]

C#C[C@]1(O)CC[C@H]2[C@@H]3CCc4cc(OC5CCCC5)ccc4[C@H]3CC[C@@]21C
inactive: Potency [1] | Potency [2] | Potency [3] | Potency [4]

CN=C(NC#N)NCCSCc1nc[nH]c1C
inactive: Potency [1] | Potency [2] | Potency [3] | Potency [4]

Cc1noc(NS(=O)(=O)c2ccc(N)cc2)c1C
inactive: Potency [1] | Potency [2] | Potency [3] | Potency [4]

NC(=O)c1cnccn1
inactive: Potency [1] | Potency [2] | Potency [3] | Potency [4]

Cc1ccccc1N1CCN(CCc2nnc3n2CCCC3)CC1
inactive: Potency [1] | Potency [2] | Potency [3] | Potency [4]

NCC(=O)CCC(=O)O
inactive: Potency [1] | Potency [2] | Potency [3] | Potency [4]

COCCCOc1ccnc(CS(=O)c2nc3ccccc3[nH]2)c1C (configuration not stated)
inactive: Potency [1] | Potency [2] | Potency [3] | Potency [4]

CC(=O)CC(c1ccc([N+](=O)[O-])cc1)c1c(O)c2ccccc2oc1=O (configuration not stated)
inactive: Potency [1] | Potency [2] | Potency [3] | Potency [4]

CC(=O)SCC(CC(=O)c1ccc(C)cc1)C(=O)O (configuration not stated)
inactive: Potency [1] | Potency [2] | Potency [3] | Potency [4]

CCCCCCCC(=O)OCC(COC(=O)CCCCCCC)OC(=O)CCCCCCC
inactive: Potency [1] | Potency [2] | Potency [3] | Potency [4]

CN1CCN(CC(=O)N2c3ccccc3C(=O)Nc3cccnc32)CC1
inactive: activity change, negative = inhibition [1] -4.78% [at 5.34 µM] | activity change, negative = cytotoxicity [2] 1.37% [at 5.34 µM] | outcome [3] inactive [at 5.34 µM] | outcome [4] inactive [at 5.34 µM]

Cc1cccc(C)c1NC(=O)CC12CCCN1CCC2
inactive: Potency [1] | Potency [2] | Potency [3] | Potency [4]

Nc1ccn(C[C@@H](CO)OCP(=O)(O)O)c(=O)n1
inactive: outcome [1] inactive [at 0.573 µM] | outcome [2] inactive [at 0.573 µM] | outcome [3] inactive [at 0.573 µM] | activity change, negative = cytotoxicity [4] -5.43% [at 0.573 µM]

Cc1c(F)c(N2CCNC(C)C2)cc2c1c(=O)c(C(=O)O)cn2C1CC1 (configuration not stated)
inactive: Potency [1] | Potency [2] | Potency [3] | Potency [4]

NS(=O)(=O)c1cc(-c2nn[nH]n2)c(NCc2cccs2)cc1Cl
inactive: Potency [1] | Potency [2] | Potency [3] | Potency [4]

CC(C)COC(=O)c1ccc(N)cc1
inactive: Potency [1] | Potency [2] | Potency [3] | Potency [4]

NC(=O)NC1NC(=O)NC1=O (configuration not stated)
inactive: Potency [1] | Potency [2] | Potency [3] | Potency [4]

CC(CCc1ccccc1)NCC(O)c1ccc(O)c(C(N)=O)c1 (configuration not stated)
inactive: Potency [1] | Potency [2] | Potency [3] | Potency [4]

CC(C)(C)NC[C@H](O)COc1nsnc1N1CCOCC1
inactive: Potency [1] | Potency [2] | Potency [3] | Potency [4]

NNC(=O)c1ccncc1
inactive: Potency [1] | Potency [2] | Potency [3] | Potency [4]

CCCCC(CC)COC(=O)c1ccccc1O (configuration not stated)
inactive: Potency [1] | Potency [2] | Potency [3] | Potency [4]

CC1(C)O[C@@H]2C[C@H]3[C@@H]4CCC5=CC(=O)C=C[C@]5(C)[C@@]4(F)[C@@H](O)C[C@]3(C)[C@]2(C(=O)CO)O1
inactive: Potency [1] | Potency [2] | Potency [3] | Potency [4]

C[C@](N)(Cc1ccc(O)cc1)C(=O)O
inactive: activity change, negative = inhibition [1] -0.396% [at 5.34 µM] | outcome [2] inactive [at 5.34 µM] | outcome [3] inactive [at 5.34 µM] | activity change, negative = cytotoxicity [4] -24.5% [at 5.34 µM]

COC(=O)C(c1ccccc1)C1CCCCN1 (configuration not stated)
inactive: Potency [1] | Potency [2] | Potency [3] | Potency [4]

Cc1cc(C)nc(NS(=O)(=O)c2ccc(N)cc2)n1
inactive: Potency [1] | Potency [2] | Potency [3] | Potency [4]

Cc1nnc(SCC2=C(C(=O)O)N3C(=O)[C@@H](NC(=O)Cn4cnnn4)[C@H]3SC2)s1
inactive: Potency [1] | Potency [2] | Potency [3] | Potency [4]

CCOC(=O)[C@H](CCc1ccccc1)N[C@H]1CCCN2CCC[C@@H](C(=O)O)N2C1=O
inactive: Potency [1] | Potency [2] | Potency [3] | Potency [4]

CC(=O)OCC(=O)[C@@]1(O)CC[C@H]2[C@@H]3CCC4=CC(=O)C=C[C@]4(C)[C@@]3(F)[C@@H](O)C[C@@]21C
inactive: Potency [1] | Potency [2] | Potency [3] | Potency [4]

O=C1c2c(O)cccc2Cc2cccc(O)c21
inactive: Potency [1] | Potency [2] | Potency [3] | Potency [4]

CCC(=O)c1c(O)cc(O)cc1O
inactive: Potency [1] | Potency [2] | Potency [3] | Potency [4]

NS(=O)(=O)c1cc(C(=O)NN2C[C@H]3[C@H]4CCC(C4)[C@H]3C2)ccc1Cl
inactive: Potency [1] | Potency [2] | Potency [3] | Potency [4]

CC(C)(Oc1ccc(Cl)cc1)C(=O)OCCCOC(=O)C(C)(C)Oc1ccc(Cl)cc1
inactive: Potency [1] | Potency [2] | Potency [3] | Potency [4]

O=S(=O)(O)c1ccc2nc(-c3ccccc3)[nH]c2c1
inactive: Potency [1] | Potency [2] | Potency [3] | Potency [4]

CCn1nc(C(=O)O)c(=O)c2cc3c(cc21)OCO3
inactive: Potency [1] | Potency [2] | Potency [3] | Potency [4]

COCCCN1CCC(NC(=O)c2cc(Cl)c(N)c3c2OCC3)CC1
inactive: Potency [1] | Potency [2] | Potency [3] | Potency [4]

CCCCCCCCCCCCOCCO
inactive: Potency [1] | Potency [2] | Potency [3] | Potency [4]

N[C@@H](CCC(=O)N[C@@H](CS)C(=O)NCC(=O)O)C(=O)O
inactive: Potency [1] | Potency [2] | Potency [3] | Potency [4]

CC(C)(C(=O)c1cccnc1)c1cccnc1
inactive: Potency [1] | Potency [2] | Potency [3] | Potency [4]

Nc1ccc(S(=O)(=O)Nc2ccccn2)cc1
inactive: Potency [1] | Potency [2] | Potency [3] | Potency [4]

CN1C(CSCC(F)(F)F)Nc2cc(Cl)c(S(N)(=O)=O)cc2S1(=O)=O (configuration not stated)
inactive: Potency [1] | Potency [2] | Potency [3] | Potency [4]

CC(=O)N(c1onc(C)c1C)S(=O)(=O)c1ccc(N)cc1
inactive: Potency [1] | Potency [2] | Potency [3] | Potency [4]

CC(=O)OCC1=C(C(=O)O)N2C(=O)[C@@H](NC(=O)Cc3cccs3)[C@H]2SC1
inactive: Potency [1] | Potency [2] | Potency [3] | Potency [4]

Cc1ccccc1OCC(O)CO (configuration not stated)
inactive: Potency [1] | Potency [2] | Potency [3] | Potency [4]

CC(C)Cn1cnc2c(N)nc3ccccc3c21
inactive: Potency [1] | Potency [2] | Potency [3] | Potency [4]

Cc1cc(NS(=O)(=O)c2ccc(N)cc2)no1
inactive: Potency [1] | Potency [2] | Potency [3] | Potency [4]

OCCOCCN1CCN(C2=Nc3ccccc3Sc3ccccc32)CC1
inactive: Potency [1] | Potency [2] | Potency [3] | Potency [4]

Cc1cc(NS(=O)(=O)c2ccc(N)cc2)nc(C)n1
inactive: Potency [1] | Potency [2] | Potency [3] | Potency [4]

CC1CCc2c(N3CCC(O)CC3)c(F)cc3c(=O)c(C(=O)O)cn1c23 (configuration not stated)
inactive: Potency [1] | Potency [2] | Potency [3] | Potency [4]

CC(=O)NS(=O)(=O)c1ccc(N)cc1
inactive: Potency [1] | Potency [2] | Potency [3] | Potency [4]

CCC(Cc1c(I)cc(I)c(N)c1I)C(=O)O (configuration not stated)
inactive: Potency [1] | Potency [2] | Potency [3] | Potency [4]

COC(=O)/C=C\C(=O)OC
inactive: Potency [1] | Potency [2] | Potency [3] | Potency [4]

Cc1cccc(C)c1NC(=O)c1cc(S(N)(=O)=O)c(Cl)cc1O
inactive: Potency [1] | Potency [2] | Potency [3] | Potency [4]

Nc1nc2[nH]cc(CCc3ccc(C(=O)N[C@@H](CCC(=O)O)C(=O)O)cc3)c2c(=O)[nH]1
inactive: Potency [1] | Potency [2] | Potency [3] | Potency [4]

C/C(=N\O)[C@@H](C)NCC(C)(C)CN[C@H](C)/C(C)=N/O
inactive: Potency [1] | Potency [2] | Potency [3] | Potency [4]

CNC(=O)c1c(I)c(NC(C)=O)c(I)c(C(=O)O)c1I
inactive: Potency [1] | Potency [2] | Potency [3] | Potency [4]

CCOC(=O)NNc1ccc(N(CC)CC(C)O)nn1 (configuration not stated)
inactive: Potency [1] | Potency [2] | Potency [3] | Potency [4]

O=C(O)CNC(=O)c1ccccc1
inactive: Potency [1] | Potency [2] | Potency [3] | Potency [4]

COc1ccc(C(=O)CC(=O)c2ccc(C(C)(C)C)cc2)cc1
inactive: Potency [1] | Potency [2] | Potency [3] | Potency [4]

O=C1CC[C@H](C(=O)N2CCCCC2)N1
inactive: Potency [1] | Potency [2] | Potency [3] | Potency [4]
